# Source: paper PMC7862700, “An all-to-all approach to the identification of sequence-specific readers for epigenetic DNA modifications on cytosine”
# Legend:
# Assay in all cases: DAPPL (digital affinity profiling via proximity ligation, sequencing); 10 mM Tris-HCl pH 7.5, 50 mM NaCl, 1 mM DTT, 4% glycerol, room temperature, 30 min; GST-TFs on glutathione beads, 16-mer random dsDNA library, 0.1% formaldehyde crosslink after washing; high values mean tight binding
# FEV = target: T1, FEV (Homo sapiens, UniProt Q99581 1-238); settings: protein: recombinant; tags: N-terminal GST; dsDNA, one strand shown
# T1 sequence: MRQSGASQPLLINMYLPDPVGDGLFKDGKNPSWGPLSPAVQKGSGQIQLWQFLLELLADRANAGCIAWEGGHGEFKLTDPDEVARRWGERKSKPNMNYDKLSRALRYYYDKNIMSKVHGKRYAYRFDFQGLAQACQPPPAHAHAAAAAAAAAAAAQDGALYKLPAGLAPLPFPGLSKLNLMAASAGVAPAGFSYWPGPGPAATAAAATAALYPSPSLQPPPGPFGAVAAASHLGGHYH
# How it was run: (§1)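 Binding signal is each hexamer's read frequency for a factor divided by its frequency in the tag-only sample. The factors were GST-fused human transcription factors from yeast, captured on glutathione beads, DNA-barcoded and pooled with that sample. Pools were incubated with 200 nmole of a random double-stranded 16-mer DNA library in Tris/NaCl/DTT/glycerol buffer at room temperature for 30 min, then washed, crosslinked with 0.1% formaldehyde, proximity-ligated with BsaI/T4 ligase (1 h, 37 °C), PCR-amplified and sequenced on an Illumina NextSeq500.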
# ETV5 = ETV5 (Homo sapiens, UniProt P41161 1-510); settings: protein: recombinant; tags: N-terminal GST; dsDNA, one strand shown
# How it was run: as §1
# HSF1 = HSF1 (Homo sapiens, UniProt Q00613 1-529); settings: protein: recombinant; tags: N-terminal GST; chain copies: 3; dsDNA, one strand shown
# How it was run: as §1
# SPIC = target: T2, SPIC (Homo sapiens, UniProt Q8N5J4 1-248); settings: protein: recombinant; tags: N-terminal GST; dsDNA, one strand shown
# T2 sequence: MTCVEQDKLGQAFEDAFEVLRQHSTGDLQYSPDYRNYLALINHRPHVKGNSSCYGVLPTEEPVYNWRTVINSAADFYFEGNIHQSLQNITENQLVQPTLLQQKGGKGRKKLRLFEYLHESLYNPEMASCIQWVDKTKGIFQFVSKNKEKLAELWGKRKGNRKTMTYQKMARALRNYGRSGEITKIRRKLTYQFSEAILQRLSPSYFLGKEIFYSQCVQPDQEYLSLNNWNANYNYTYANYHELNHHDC
# How it was run: as §1
# ELF4 = ELF4 (Homo sapiens, UniProt Q99607 1-663); settings: protein: recombinant; tags: N-terminal GST; dsDNA, one strand shown
# How it was run: as §1
# ELK4 = target: T3, ELK4 (Homo sapiens, UniProt P28324-2 1-405); settings: protein: recombinant; tags: N-terminal GST; dsDNA, one strand shown
# T3 sequence: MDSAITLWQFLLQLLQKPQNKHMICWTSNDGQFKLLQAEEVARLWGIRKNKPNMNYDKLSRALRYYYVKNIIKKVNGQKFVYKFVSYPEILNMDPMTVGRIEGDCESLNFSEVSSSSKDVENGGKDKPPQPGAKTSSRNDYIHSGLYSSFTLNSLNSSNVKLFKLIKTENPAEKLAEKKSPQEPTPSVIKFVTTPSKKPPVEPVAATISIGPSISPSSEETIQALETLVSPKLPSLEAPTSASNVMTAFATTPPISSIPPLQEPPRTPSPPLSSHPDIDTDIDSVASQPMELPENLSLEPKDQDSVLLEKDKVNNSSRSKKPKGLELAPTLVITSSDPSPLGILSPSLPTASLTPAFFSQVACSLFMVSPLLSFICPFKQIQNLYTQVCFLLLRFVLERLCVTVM
# How it was run: as §1
# ETV2 = target: T4, ETV2 (Homo sapiens, UniProt O00321 1-342); settings: protein: recombinant; tags: N-terminal GST; dsDNA, one strand shown
# T4 sequence: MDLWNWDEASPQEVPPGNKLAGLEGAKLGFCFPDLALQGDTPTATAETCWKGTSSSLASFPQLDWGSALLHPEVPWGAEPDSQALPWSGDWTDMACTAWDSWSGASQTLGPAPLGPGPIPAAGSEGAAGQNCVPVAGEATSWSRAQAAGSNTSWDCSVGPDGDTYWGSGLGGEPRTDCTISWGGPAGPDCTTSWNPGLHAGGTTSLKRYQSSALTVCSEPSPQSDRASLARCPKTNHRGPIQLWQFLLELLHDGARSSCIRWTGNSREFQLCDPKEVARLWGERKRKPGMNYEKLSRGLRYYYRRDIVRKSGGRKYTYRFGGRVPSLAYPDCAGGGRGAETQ
# How it was run: as §1
# ELF3 = target: T5, ELF3 (Homo sapiens, UniProt P78545 1-371); settings: protein: recombinant; tags: N-terminal GST; dsDNA, one strand shown
# T5 sequence: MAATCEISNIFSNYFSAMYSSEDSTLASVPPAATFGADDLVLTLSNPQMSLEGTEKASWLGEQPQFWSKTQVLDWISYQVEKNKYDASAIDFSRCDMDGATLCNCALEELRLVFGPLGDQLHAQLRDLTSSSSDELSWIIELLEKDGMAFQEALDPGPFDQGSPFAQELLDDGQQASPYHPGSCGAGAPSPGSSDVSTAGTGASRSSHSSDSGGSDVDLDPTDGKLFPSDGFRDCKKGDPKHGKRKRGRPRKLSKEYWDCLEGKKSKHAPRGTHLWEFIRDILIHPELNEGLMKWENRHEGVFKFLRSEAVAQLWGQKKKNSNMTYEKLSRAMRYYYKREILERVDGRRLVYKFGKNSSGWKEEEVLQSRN
# How it was run: as §1
# CRX = CRX (Homo sapiens, UniProt O43186 1-299); settings: protein: recombinant; tags: N-terminal GST; dsDNA, one strand shown
# How it was run: as §1
# ETV1 = ETV1 (Homo sapiens, UniProt P50549 1-477); settings: protein: recombinant; tags: N-terminal GST; dsDNA, one strand shown
# How it was run: as §1
# ERF = target: T6, ERF (Homo sapiens, UniProt P50548 1-548); settings: protein: recombinant; tags: N-terminal GST; dsDNA, one strand shown
# T6 sequence: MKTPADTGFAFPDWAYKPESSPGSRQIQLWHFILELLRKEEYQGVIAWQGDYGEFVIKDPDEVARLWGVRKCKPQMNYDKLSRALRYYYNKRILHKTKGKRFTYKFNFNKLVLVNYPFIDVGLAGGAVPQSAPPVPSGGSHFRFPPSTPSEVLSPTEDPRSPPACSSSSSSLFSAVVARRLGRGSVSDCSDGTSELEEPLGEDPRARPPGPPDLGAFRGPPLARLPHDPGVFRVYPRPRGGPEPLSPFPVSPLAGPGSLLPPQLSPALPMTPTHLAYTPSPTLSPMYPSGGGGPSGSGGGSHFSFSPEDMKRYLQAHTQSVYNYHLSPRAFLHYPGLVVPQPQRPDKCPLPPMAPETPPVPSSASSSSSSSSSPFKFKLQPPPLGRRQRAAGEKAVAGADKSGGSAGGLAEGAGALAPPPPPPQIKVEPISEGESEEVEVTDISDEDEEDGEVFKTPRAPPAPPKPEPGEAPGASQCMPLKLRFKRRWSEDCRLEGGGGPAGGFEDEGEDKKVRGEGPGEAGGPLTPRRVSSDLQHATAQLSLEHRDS
# How it was run: as §1
# ETV3L = target: T7, ETV3L (Homo sapiens, UniProt Q6ZN32 1-361); settings: protein: recombinant; tags: N-terminal GST; dsDNA, one strand shown
# T7 sequence: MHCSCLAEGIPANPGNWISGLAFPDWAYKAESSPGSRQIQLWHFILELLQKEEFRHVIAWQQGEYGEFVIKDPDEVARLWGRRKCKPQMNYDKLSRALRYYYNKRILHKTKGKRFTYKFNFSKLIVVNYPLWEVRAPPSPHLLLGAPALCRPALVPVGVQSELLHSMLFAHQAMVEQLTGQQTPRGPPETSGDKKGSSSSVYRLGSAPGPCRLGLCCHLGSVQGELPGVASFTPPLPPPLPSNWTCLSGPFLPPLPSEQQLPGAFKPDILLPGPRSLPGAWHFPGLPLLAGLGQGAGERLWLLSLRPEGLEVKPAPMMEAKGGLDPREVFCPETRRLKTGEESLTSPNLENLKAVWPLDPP
# How it was run: as §1
# ETS2 = target: T8, ETS2 (Homo sapiens, UniProt P15036 1-469); settings: protein: recombinant; tags: N-terminal GST; dsDNA, one strand shown
# T8 sequence: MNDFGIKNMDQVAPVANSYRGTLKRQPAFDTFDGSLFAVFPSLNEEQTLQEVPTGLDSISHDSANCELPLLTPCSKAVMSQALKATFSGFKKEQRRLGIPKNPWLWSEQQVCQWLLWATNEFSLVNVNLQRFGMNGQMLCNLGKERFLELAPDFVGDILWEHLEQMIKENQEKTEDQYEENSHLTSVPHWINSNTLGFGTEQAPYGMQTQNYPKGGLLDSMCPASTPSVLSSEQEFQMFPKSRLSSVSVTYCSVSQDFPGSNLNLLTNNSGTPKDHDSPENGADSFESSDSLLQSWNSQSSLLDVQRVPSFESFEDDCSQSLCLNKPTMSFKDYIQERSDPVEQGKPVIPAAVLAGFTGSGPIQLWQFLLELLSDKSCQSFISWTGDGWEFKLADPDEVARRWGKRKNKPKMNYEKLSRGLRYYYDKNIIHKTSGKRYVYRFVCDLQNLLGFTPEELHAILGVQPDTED
# How it was run: as §1
# SPDEF = target: T9, SPDEF (Homo sapiens, UniProt O95238 1-335); settings: protein: recombinant; tags: N-terminal GST; dsDNA, one strand shown
# T9 sequence: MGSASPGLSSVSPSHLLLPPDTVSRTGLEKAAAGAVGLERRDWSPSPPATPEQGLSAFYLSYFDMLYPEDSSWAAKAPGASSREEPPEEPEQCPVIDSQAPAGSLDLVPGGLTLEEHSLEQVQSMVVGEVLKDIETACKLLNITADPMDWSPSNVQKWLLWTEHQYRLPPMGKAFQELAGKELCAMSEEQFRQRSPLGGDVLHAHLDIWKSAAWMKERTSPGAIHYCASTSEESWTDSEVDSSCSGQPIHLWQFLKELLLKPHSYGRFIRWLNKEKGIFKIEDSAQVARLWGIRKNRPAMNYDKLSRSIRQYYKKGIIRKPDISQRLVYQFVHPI
# How it was run: as §1
# ETV7 = target: T10, ETV7 (Homo sapiens, UniProt Q9Y603 1-341); settings: protein: recombinant; tags: N-terminal GST; dsDNA, one strand shown
# T10 sequence: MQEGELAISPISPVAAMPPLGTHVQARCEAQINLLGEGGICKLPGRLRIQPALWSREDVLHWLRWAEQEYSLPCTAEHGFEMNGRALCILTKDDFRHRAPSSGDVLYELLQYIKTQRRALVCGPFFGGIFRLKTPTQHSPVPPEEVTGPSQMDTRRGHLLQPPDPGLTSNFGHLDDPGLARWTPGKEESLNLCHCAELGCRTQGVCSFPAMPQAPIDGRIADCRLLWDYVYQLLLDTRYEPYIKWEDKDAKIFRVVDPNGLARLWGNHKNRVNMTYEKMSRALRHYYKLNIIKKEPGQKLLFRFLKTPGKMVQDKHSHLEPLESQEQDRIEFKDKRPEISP
# How it was run: as §1
# ELF5 = target: T11, ELF5 (Homo sapiens, UniProt Q9UKW6-2 1-255); settings: protein: recombinant; tags: N-terminal GST; dsDNA, one strand shown
# T11 sequence: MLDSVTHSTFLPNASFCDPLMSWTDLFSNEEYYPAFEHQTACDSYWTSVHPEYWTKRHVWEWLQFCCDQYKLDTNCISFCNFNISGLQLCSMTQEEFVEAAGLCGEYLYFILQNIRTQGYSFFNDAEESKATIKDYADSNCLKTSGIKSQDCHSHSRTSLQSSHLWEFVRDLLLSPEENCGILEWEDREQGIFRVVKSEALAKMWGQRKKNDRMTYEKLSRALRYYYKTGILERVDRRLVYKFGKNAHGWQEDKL
# How it was run: as §1
# ETV3 = target: T12, ETV3 (Homo sapiens, UniProt P41162-2 1-143); settings: protein: recombinant; tags: N-terminal GST; dsDNA, one strand shown
# T12 sequence: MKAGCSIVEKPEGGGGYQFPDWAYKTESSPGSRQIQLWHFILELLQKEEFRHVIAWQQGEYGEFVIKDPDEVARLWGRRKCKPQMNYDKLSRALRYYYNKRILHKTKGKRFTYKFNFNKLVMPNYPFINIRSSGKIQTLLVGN
# How it was run: as §1
# ETV6 = ETV6 (Homo sapiens, UniProt P41212 1-452); settings: protein: recombinant; tags: N-terminal GST; dsDNA, one strand shown
# How it was run: as §1
# Chain of ETV1 (P50549 whole entry): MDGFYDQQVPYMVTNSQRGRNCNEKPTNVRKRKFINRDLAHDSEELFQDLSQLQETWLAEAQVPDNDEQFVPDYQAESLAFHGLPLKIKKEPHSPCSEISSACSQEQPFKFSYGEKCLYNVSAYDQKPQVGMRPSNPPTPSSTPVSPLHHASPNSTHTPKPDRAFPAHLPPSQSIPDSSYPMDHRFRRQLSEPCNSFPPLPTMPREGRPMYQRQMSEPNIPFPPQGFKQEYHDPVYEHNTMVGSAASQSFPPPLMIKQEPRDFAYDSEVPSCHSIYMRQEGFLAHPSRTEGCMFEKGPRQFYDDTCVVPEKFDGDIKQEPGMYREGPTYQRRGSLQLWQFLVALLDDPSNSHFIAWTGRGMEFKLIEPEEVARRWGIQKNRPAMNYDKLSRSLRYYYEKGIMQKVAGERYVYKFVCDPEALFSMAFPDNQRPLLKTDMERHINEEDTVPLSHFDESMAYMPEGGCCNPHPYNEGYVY
# Chain of HSF1 (Q00613 whole entry): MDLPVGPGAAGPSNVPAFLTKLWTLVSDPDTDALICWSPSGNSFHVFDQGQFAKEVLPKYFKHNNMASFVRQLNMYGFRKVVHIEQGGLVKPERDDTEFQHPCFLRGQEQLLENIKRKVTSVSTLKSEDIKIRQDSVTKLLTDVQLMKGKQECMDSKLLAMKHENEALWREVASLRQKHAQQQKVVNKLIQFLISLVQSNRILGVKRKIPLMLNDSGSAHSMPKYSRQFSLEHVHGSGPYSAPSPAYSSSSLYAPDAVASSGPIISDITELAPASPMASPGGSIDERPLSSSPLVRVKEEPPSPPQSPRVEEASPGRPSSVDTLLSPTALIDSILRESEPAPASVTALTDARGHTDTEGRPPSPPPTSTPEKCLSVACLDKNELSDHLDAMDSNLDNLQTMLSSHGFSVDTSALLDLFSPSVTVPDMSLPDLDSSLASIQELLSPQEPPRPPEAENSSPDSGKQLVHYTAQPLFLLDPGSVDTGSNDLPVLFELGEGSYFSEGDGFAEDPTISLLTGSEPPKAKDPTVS
# Chain of CRX (O43186 whole entry): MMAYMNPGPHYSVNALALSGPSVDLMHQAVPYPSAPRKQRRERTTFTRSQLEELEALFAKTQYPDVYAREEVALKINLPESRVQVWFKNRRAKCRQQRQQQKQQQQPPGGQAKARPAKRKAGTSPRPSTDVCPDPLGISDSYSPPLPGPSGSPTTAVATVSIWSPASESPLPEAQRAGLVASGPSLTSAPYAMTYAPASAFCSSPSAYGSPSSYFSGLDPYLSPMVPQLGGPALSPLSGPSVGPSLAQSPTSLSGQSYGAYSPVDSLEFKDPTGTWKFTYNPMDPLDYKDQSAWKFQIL
# Chain of ETV5 (P41161 whole entry): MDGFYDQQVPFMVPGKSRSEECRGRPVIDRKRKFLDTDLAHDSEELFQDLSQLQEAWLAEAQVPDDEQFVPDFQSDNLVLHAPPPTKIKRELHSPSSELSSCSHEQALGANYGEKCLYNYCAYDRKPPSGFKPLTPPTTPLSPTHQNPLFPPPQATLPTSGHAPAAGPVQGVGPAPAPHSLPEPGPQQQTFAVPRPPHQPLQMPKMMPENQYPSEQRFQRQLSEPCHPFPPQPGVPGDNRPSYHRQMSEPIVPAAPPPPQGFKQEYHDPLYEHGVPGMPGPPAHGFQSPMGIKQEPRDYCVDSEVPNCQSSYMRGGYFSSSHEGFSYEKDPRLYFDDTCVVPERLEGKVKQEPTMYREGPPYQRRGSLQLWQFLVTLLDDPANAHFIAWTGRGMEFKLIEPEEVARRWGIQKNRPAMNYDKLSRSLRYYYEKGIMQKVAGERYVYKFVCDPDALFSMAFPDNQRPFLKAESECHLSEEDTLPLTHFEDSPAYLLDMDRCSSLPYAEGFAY
# Chain of ETV6 (P41212 whole entry): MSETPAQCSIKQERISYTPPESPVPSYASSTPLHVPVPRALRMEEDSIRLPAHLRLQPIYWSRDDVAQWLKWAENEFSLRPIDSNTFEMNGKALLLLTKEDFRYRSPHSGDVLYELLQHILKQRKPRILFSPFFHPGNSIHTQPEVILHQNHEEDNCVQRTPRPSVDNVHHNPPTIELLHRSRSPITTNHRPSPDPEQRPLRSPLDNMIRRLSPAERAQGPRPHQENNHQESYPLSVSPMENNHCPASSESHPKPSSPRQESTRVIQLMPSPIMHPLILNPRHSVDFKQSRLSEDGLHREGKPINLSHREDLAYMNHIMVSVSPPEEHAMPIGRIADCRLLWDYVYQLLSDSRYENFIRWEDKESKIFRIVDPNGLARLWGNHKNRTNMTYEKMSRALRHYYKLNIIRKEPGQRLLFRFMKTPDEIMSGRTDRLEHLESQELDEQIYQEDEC
# Chain of ELF4 (Q99607 whole entry): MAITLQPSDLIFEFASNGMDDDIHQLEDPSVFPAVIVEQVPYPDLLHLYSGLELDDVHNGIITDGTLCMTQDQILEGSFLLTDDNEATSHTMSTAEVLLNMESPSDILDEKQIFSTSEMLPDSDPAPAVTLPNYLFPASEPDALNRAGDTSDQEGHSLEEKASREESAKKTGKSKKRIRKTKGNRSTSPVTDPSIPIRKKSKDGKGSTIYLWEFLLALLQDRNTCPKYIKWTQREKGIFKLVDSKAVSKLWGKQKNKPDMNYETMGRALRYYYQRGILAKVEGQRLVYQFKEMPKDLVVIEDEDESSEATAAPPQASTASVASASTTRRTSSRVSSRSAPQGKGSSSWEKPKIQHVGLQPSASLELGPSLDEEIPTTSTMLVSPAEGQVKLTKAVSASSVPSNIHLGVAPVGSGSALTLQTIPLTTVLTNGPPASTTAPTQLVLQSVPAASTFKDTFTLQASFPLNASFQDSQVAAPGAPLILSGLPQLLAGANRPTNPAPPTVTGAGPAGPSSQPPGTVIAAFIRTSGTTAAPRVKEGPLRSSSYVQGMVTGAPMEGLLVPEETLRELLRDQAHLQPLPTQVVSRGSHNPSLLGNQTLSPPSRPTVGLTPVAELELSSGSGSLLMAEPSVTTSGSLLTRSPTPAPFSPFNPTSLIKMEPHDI
sequence,measurement,setting,value
AAAACT,binding signal,FEV,"1.16 fold enrichment (6-mer frequency, TF over GST control)"
same,binding signal,ETV5,"1.15 fold enrichment (6-mer frequency, TF over GST control)"
same,binding signal,HSF1,"1.18 fold enrichment (6-mer frequency, TF over GST control)"
same,binding signal,SPIC,"1.23 fold enrichment (6-mer frequency, TF over GST control)"
same,binding signal,ELF4,"1.21 fold enrichment (6-mer frequency, TF over GST control)"
same,binding signal,ELK4,"1.1 fold enrichment (6-mer frequency, TF over GST control)"
same,binding signal,ETV2,"1.19 fold enrichment (6-mer frequency, TF over GST control)"
same,binding signal,ELF3,"1.12 fold enrichment (6-mer frequency, TF over GST control)"
same,binding signal,CRX,"1.16 fold enrichment (6-mer frequency, TF over GST control)"
same,binding signal,ETV1,"1.13 fold enrichment (6-mer frequency, TF over GST control)"
same,binding signal,ERF,"1.2 fold enrichment (6-mer frequency, TF over GST control)"
same,binding signal,ETV3L,"1.19 fold enrichment (6-mer frequency, TF over GST control)"
same,binding signal,ETS2,"1.24 fold enrichment (6-mer frequency, TF over GST control)"
same,binding signal,SPDEF,"1.09 fold enrichment (6-mer frequency, TF over GST control)"
same,binding signal,ETV7,"1.29 fold enrichment (6-mer frequency, TF over GST control)"
same,binding signal,ELF5,"1.27 fold enrichment (6-mer frequency, TF over GST control)"
same,binding signal,ETV3,"1.21 fold enrichment (6-mer frequency, TF over GST control)"
same,binding signal,ETV6,"1.19 fold enrichment (6-mer frequency, TF over GST control)"
